According to PubChem BioAssay:
Calls of active or inactive are those of the source.

biological target: NADPH oxidase 2 (Homo sapiens) (UniProt P04839); experiment: compounds shifting NOX2 Amplex Red fluorescence – cell-based, HEK293-NOX2, PMA-stimulated, NOX inhibitor project, primary screen (AID 1159); conditions: 45 min, higher = more signal, called active from +8 up or from −8 down; note: test concentration not given here
Sequence (P04839 whole entry, looked up): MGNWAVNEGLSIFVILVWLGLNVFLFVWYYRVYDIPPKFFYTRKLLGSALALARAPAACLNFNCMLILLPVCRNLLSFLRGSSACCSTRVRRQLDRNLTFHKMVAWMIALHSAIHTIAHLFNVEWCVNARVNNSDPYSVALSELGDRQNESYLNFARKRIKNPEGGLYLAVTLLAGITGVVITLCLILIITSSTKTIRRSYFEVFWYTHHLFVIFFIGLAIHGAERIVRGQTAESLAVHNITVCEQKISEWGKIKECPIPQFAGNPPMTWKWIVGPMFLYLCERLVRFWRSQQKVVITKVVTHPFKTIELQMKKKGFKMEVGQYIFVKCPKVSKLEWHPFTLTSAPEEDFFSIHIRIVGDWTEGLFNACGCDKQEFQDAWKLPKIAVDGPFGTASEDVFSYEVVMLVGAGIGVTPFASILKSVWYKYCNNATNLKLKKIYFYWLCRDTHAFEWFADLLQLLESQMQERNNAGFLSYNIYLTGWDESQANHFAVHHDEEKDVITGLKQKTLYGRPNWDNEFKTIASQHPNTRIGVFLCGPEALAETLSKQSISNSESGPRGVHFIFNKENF

z-score, inactive:
CN(C)C(=O)[C@]1(Cc2ccccc2N=[N+]=[N-])N=C(c2ccc(OCCCO)cc2)O[C@@H]1c1ccccc1 -0.906, CCCCCC1=C2CNC(CCC)(C(=O)OC)C=C2C(C)C1=O (stereo not given) 0.0917, COCCOC(=O)N1C(=O)[C@@]2(c3cc(C#CCCO)ccc31)[C@H](C(=O)N1CCc3cc(OC)c(OC)cc3C1)[C@H]1C(=O)O[C@H](c3ccccc3)[C@H](c3ccccc3)N1[C@@H]2c1ccc(O)cc1 1.26, O=C(NCc1ccccc1)[C@@]1(Cc2ccccc2)N=C(c2ccc(OCCCO)cc2)O[C@H]1c1ccccc1 -1.28, CC(C)c1ccc(NN2C(C(O)c3cc(C(F)(F)F)cc(C(F)(F)F)c3)C=CC3C(=O)N(c4ccccc4)C(=O)C32)cc1 (stereo not given) -1.3, CN1C(=O)[C@]2(Cc3ccccc3)N=C(c3ccc(OCCCO)cc3)O[C@@H]2c2ccccc21 -2.02, CC(C)(C)OC(=O)CC[C@]1(C(=O)NCC(O)CO)COC(c2ccc(OCCCO)cc2)=N1 (stereo not given in full) -2.16, CCOC(=O)C[C@H]1[C@H](OC(=O)c2cc3ccccc3oc2=O)[C@@H](NC(=O)Cc2ccc(OC)cc2)c2cc(OCCCO)ccc2N1C(=O)c1ccccc1 -0.569, COc1ccc(CCNC(=O)[C@@]2(Sc3ccc(C)cc3)CC(=O)N(C3CCCCC3)[C@@H]2c2ccc(CO)cc2I)cc1 0.573, COc1ccc(C(=O)O[C@H]2CC[C@]3(C)C4=C(CCC3C2(C)C)[C@]2(C)CC[C@H]([C@H](C)CCCC(C)C)[C@@]2(C)CC4)cc1 (stereo not given in full) -0.13
